# Molecular target: T1, GABPA (Homo sapiens, UniProt Q06546 1-454)
# T1 sequence: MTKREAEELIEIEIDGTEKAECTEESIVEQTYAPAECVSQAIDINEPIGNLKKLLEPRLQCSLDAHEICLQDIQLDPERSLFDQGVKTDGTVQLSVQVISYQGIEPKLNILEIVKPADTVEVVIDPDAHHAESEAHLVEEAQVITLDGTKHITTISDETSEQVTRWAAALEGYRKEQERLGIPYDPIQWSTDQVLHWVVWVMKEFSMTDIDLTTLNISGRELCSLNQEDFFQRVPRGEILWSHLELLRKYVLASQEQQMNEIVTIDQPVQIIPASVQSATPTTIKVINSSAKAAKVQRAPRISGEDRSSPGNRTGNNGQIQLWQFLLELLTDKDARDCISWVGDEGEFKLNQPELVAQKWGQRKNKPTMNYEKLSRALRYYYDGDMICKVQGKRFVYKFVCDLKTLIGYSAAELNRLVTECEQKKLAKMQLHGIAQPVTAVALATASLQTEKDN
# Assay: DAPPL (digital affinity profiling via proximity ligation, sequencing); 10 mM Tris-HCl pH 7.5, 50 mM NaCl, 1 mM DTT, 4% glycerol, room temperature, 30 min; GST-TFs on glutathione beads, 16-mer random dsDNA library, 0.1% formaldehyde crosslink after washing; high values mean tight binding
# Settings: protein: recombinant; tags: N-terminal GST; dsDNA, one strand shown
# Summary of the method: (§1)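 Pools were built from human transcription factors expressed in yeast as GST fusions, captured on glutathione beads and DNA-barcoded, along with a tag-only sample. Incubation with 200 nmole of a 16-mer random double-stranded DNA library lasted 30 min at room temperature in Tris/NaCl/DTT/glycerol buffer, and was followed by washing, 0.1% formaldehyde crosslinking, proximity ligation, PCR amplification and Illumina NextSeq500 sequencing. Binding signal is the quotient of each hexamer's read frequency for a factor and its frequency for the tag-only sample.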
row,Sequence,binding signal
1,AGCTTG,"1.02 fold enrichment (6-mer frequency, TF over GST control)"
2,CCAAAG,"1.01 fold enrichment (6-mer frequency, TF over GST control)"
3,CGCCGT,"1.01 fold enrichment (6-mer frequency, TF over GST control)"

# Molecular target: T2, EHF (Homo sapiens, UniProt Q9NZC4 1-300)
# T2 sequence: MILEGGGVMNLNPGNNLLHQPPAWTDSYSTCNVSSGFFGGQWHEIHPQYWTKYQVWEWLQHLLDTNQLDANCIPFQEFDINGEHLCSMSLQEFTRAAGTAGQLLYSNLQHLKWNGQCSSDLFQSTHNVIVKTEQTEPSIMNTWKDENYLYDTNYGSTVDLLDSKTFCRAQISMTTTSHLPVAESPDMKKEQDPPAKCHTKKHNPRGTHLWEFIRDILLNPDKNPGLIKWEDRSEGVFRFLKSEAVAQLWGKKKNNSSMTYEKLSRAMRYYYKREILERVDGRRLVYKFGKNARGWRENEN
# Assay: as above
# Settings: protein: recombinant; tags: N-terminal GST; dsDNA, one strand shown
# Summary of the method: as §1
row,Sequence,binding signal
1,CAACAG,"1 fold enrichment (6-mer frequency, TF over GST control)"
2,ACAAGG,"1.04 fold enrichment (6-mer frequency, TF over GST control)"
3,GAGCTA,"1 fold enrichment (6-mer frequency, TF over GST control)"
4,TGTCGC,"1.03 fold enrichment (6-mer frequency, TF over GST control)"
5,GGATGA,"1 fold enrichment (6-mer frequency, TF over GST control)"

# Molecular target: SPI1 (Homo sapiens, UniProt P17947 1-270)
# Assay: as above
# Settings: protein: recombinant; tags: N-terminal GST; dsDNA, one strand shown
# Summary of the method: as §1
row,Sequence,binding signal
1,AGTACG,"1.02 fold enrichment (6-mer frequency, TF over GST control)"
2,GTGCAC,"1.07 fold enrichment (6-mer frequency, TF over GST control)"
3,AAGGGA,"1.07 fold enrichment (6-mer frequency, TF over GST control)"
4,TGTCGC,"1.02 fold enrichment (6-mer frequency, TF over GST control)"
5,AGTCTT,"1.03 fold enrichment (6-mer frequency, TF over GST control)"
6,GTGTAA,"1.04 fold enrichment (6-mer frequency, TF over GST control)"

# Molecular target: T3, ELK3 (Homo sapiens, UniProt P41970 1-407)
# T3 sequence: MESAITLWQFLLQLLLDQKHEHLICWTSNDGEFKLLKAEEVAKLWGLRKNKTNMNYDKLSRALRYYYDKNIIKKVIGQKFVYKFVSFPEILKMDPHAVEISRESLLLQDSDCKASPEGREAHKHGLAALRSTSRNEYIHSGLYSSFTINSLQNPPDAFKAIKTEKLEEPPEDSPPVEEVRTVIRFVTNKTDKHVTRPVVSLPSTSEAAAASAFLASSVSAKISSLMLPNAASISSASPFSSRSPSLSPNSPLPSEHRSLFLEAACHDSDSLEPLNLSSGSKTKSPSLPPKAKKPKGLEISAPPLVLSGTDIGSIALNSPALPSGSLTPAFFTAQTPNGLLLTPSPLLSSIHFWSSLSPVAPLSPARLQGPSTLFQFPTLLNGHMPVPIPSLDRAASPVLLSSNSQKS
# Assay: as above
# Settings: protein: recombinant; tags: N-terminal GST; dsDNA, one strand shown
# Summary of the method: as §1
row,Sequence,binding signal
1,CAACAG,"1.01 fold enrichment (6-mer frequency, TF over GST control)"
2,ACAAGG,"1.02 fold enrichment (6-mer frequency, TF over GST control)"
3,GATTGG,"1.01 fold enrichment (6-mer frequency, TF over GST control)"
4,AGTTAT,"1 fold enrichment (6-mer frequency, TF over GST control)"

# Molecular target: T4, ELF3 (Homo sapiens, UniProt P78545 1-371)
# T4 sequence: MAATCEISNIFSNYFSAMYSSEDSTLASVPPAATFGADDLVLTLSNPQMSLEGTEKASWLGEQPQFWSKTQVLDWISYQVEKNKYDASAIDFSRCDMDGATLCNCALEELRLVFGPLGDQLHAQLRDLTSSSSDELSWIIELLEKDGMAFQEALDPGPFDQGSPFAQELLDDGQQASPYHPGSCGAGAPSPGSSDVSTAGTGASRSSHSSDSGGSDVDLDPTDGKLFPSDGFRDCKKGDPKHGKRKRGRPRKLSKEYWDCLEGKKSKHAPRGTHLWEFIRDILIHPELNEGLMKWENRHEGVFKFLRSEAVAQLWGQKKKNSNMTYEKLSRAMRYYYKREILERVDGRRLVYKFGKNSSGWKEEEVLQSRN
# Assay: as above
# Settings: protein: recombinant; tags: N-terminal GST; dsDNA, one strand shown
# Summary of the method: as §1
row,Sequence,binding signal
1,CAACAG,"1.03 fold enrichment (6-mer frequency, TF over GST control)"
2,ACAAGG,"1.09 fold enrichment (6-mer frequency, TF over GST control)"
3,GGTTGT,"1.06 fold enrichment (6-mer frequency, TF over GST control)"
4,GAGCTA,"1.02 fold enrichment (6-mer frequency, TF over GST control)"
5,AGTACG,"1.01 fold enrichment (6-mer frequency, TF over GST control)"
6,TGACAG,"1.09 fold enrichment (6-mer frequency, TF over GST control)"
7,GAAAGG,"1.03 fold enrichment (6-mer frequency, TF over GST control)"
8,GTGCAC,"1.02 fold enrichment (6-mer frequency, TF over GST control)"
9,AAGGGA,"1.03 fold enrichment (6-mer frequency, TF over GST control)"
10,TGTCGC,"1.08 fold enrichment (6-mer frequency, TF over GST control)"
11,ACCGGT,"1.01 fold enrichment (6-mer frequency, TF over GST control)"
12,TACGGG,"1.01 fold enrichment (6-mer frequency, TF over GST control)"
13,GTGTAA,"1.11 fold enrichment (6-mer frequency, TF over GST control)"
14,CGCGGA,"1.07 fold enrichment (6-mer frequency, TF over GST control)"
15,AGTTAT,"1.08 fold enrichment (6-mer frequency, TF over GST control)"

# Molecular target: CRX (Homo sapiens, UniProt O43186 1-299)
# Assay: as above
# Settings: protein: recombinant; tags: N-terminal GST; dsDNA, one strand shown
# Summary of the method: as §1
# Sequence of CRX (O43186 whole entry): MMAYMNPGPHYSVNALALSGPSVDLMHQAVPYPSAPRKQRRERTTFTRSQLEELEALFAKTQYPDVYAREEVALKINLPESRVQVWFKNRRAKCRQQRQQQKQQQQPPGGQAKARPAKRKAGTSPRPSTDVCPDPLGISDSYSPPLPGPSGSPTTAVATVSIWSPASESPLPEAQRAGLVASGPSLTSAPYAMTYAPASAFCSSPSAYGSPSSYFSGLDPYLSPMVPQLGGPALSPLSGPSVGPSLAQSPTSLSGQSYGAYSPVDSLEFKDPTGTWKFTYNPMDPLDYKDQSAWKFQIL
row,Sequence,binding signal
1,TAAGTG,"1.14 fold enrichment (6-mer frequency, TF over GST control)"
2,AGCTTG,"1.04 fold enrichment (6-mer frequency, TF over GST control)"
3,GATCAG,"1.08 fold enrichment (6-mer frequency, TF over GST control)"
4,ATTGGA,"1.03 fold enrichment (6-mer frequency, TF over GST control)"
5,AGGATA,"1.14 fold enrichment (6-mer frequency, TF over GST control)"
6,AGCCGA,"1.08 fold enrichment (6-mer frequency, TF over GST control)"
7,ATCAGG,"1.04 fold enrichment (6-mer frequency, TF over GST control)"

# — PMC7862700, “An all-to-all approach to the identification of sequence-specific readers for epigenetic DNA modifications on cytosine”
